Assay outcomes: PubChem BioAssay, Broad Institute
Rtt109 Vps75 = C. albicans Rtt109 histone acetyltransferase inhibition | Q5AAJ8 | purified Rtt109/Vps75, ThioGlo CoA-SH fluorescence, 4 h | inhibition, % at 34.9 µM | actives 0.16% (n = 330,000);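 active = inhibition of at least 50% in every replicate; inconclusive = best replicate reaches 50% inhibition but some replicates fall short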
Target sequence (Q5AAJ8 whole entry, looked up): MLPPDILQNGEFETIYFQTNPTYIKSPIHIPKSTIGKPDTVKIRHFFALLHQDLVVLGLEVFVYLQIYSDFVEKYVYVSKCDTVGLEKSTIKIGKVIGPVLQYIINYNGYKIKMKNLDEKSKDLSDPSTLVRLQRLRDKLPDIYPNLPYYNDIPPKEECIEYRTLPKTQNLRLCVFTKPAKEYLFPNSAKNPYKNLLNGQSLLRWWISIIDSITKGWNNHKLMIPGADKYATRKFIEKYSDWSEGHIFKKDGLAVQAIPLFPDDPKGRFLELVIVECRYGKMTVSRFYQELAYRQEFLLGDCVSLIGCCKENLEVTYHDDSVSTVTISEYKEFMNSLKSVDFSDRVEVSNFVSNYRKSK
PglD inh = PglD (C. jejuni) enzyme inhibition | purified PglD enzyme, DTNB colorimetric CoA detection | inhibition, % at 12.5 µM | actives 0.098% (n = 360,000) | AID 602405; in the data active = inhibition above about 16%, passing the limit was not always enough; inconclusive = no clear call, values can overlap the other calls
DENV2 CPE = DENV2-induced cell death inhibition. CPE inhibition, % at 9.99 µM. DENV2-infected cells, cytopathic effect rescue, plate reader. actives 1.7% (n = 350,000). AID 651640; in the data active = CPE inhibition above about 20%, passing the limit was not always enough; inconclusive = no clear call, values can overlap the other calls; tested in BHK-21 cells;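 note: 0% = median of neutral control wells and 100% = median of positive control wells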
Glyco luc inh = blocks N-linked glycosylation in D54 reporter cells; D54 ERlucT glycosylation luciferase reporter, 24 h; percent of 100 nM tunicamycin response; AID 588692; actives 0.23% (n = 360,000); reporter increase, % at 12.5 µM;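 active = mean luciferase reporter signal, scaled so untreated is 0 and the glycosylation-blocking control 100, at or above a set limit in every replicate; inconclusive = mean reaches the limit but not every replicate does; inactive = mean below the limit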;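 note: luciferase carries N-glycosylation sites so blocking glycosylation raises the light; 0% = median of neutral control wells and 100% = median of 100 nM tunicamycin wells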
An asterisk follows results filed as active; ? = inconclusive; . = not tested or not shown. The entries come from a sample that favours hits as a whole.

SMILES | Rtt109 Vps75 | PglD inh | DENV2 CPE | Glyco luc inh
COc1cc(-c2c(-c3cc(OC)c(OC)c(OC)c3)noc2C)ccc1F | . | . | -1 | .
C#CCOCCOCCOCCNc1nc(N2CCN(C(=O)[C@H](CC(N)=O)n3cc(C(N)[C@H](C)CC)nn3)CC2)nc(N2CCN(C(=O)[C@H](CC(N)=O)n3cc(C(N)[C@@H](C)CC)nn3)CC2)n1 (stereo partly drawn) | 24 | -2 | 21* | 1
N#C[C@@H]1[C@H](c2ccccc2)[C@H](CO)N1C(=O)Cc1ccccn1 | . | -4 | -5 | .
COC(=O)c1ccc2nc(-c3ccc(C)cc3)c(Cc3cccc(F)c3)n2c1 | . | . | 8 | .
CCCC#Cc1ccc2c(c1)O[C@@H](CN(C)C(=O)c1ccncc1)[C@@H](C)CN([C@H](C)CO)S2(=O)=O | . | 4 | 3 | .
O=C(NCC1CCCCC1)[C@@H]1[C@@H](CO)[C@@H]2Cn3c(cccc3=O)[C@H]1N2CCc1ccccc1 | . | 3 | 110* | .
CN(C)CC(=O)Nc1ccc2c(c1)[C@@H]1C[C@H](CC(=O)NC3CCCCC3)O[C@H](CO)[C@@H]1O2 | . | -1 | -1 | .
CN(C)CC(=O)N1[C@H](CO)[C@@H](c2ccc(C#CC3CCCCC3)cc2)[C@@H]1C#N | . | 0 | 19 | .
CC(=O)N(C)C[C@H]1Oc2ncc(-c3cccc(F)c3)cc2C(=O)N([C@H](C)CO)C[C@H]1C | . | 3 | 4 | .
C[C@@H]1CN([C@H](C)CO)C(=O)c2cc(C#CCC3CCCC3)cnc2O[C@H]1CN(C)S(=O)(=O)c1cccs1 | . | -3 | 5 | .
O=C(C[C@@H]1CC[C@@H](NC(=O)Nc2cccc(F)c2)[C@H](CO)O1)NCC1CC1 | . | 1 | 14 | .
COc1cc(-c2nc3cnccn3c2Nc2ccc(C)cc2)ccc1O | 2 | 0 | -1 | 26*
COCC(=O)N1CCCCN2[C@H](C1)[C@@H](c1ccc(-c3ccc(F)cc3)cc1)[C@@H]2CO | . | -2 | 16 | .
C[C@H](CO)N1C[C@H](C)[C@@H](CN(C)C(=O)C2CCC2)Oc2cc(C3=CCCC3)ccc2S1(=O)=O | . | 0 | 32* | .
O=C1CCC/C=C/C[C@H](CC(=O)N(CCO)Cc2ccccc2)C(=O)N[C@@H](Cc2ccccc2)CO1 | 1 | 1 | 25* | 2
Cn1cnc(S(=O)(=O)N2CCCCN3[C@H](CO)[C@@H](c4ccc(-c5ccccc5)cc4)[C@H]3C2)c1 | . | -4 | 26* | .
Cc1ccc(S(=O)(=O)Nc2ccc3c(c2)C(=O)N([C@H](C)CO)C[C@H](C)[C@H](CN(C)CC2CCCCC2)OCCCC[C@H](C)O3)cc1 | . | 2 | 10 | .
C[C@@H]1CN([C@H](C)CO)C(=O)c2cccc(NS(=O)(=O)c3ccc(Cl)cc3)c2O[C@H]1CN(C)S(=O)(=O)c1ccc(F)cc1 | . | 3 | -6 | .
COc1ccc(-c2sc3cc4c(cc3c2C#Cc2cncn2C)OCO4)cc1 | -6 | -6 | 34* | 6
C[C@H](O)C#Cc1cnc2c(c1)C(=O)N([C@@H](C)CO)C[C@@H](C)[C@@H](CN(C)Cc1cccc(C(=O)O)c1)O2 | . | -1 | 1 | .
C[C@H](CO)N1C[C@H](C)[C@H](CN(C)C(=O)NC2CCCC2)Oc2cc(-c3cccnc3)ccc2S1(=O)=O | . | -1 | 2 | .
C[C@H]1CCCCO[C@@H](CN(C)CC2CCCCC2)[C@@H](C)CN([C@@H](C)CO)C(=O)c2cc(NS(=O)(=O)c3ccccc3)ccc2O1 | . | -1 | 1 | .
CC(C)NC(=O)Nc1ccc2c(c1)C(=O)N([C@@H](C)CO)C[C@H](C)[C@H](CN(C)Cc1ccc3c(c1)OCO3)O2 | . | 2 | 13 | .
COc1ccccc1NC(=O)N1CC(=O)N2[C@H](CO)[C@@H](c3ccc(-c4ccc(F)cc4)cc3)[C@H]2C1 | . | . | 29* | .
COCC#Cc1ccc2c(c1)O[C@@H](CN(C)Cc1ccccc1)[C@H](C)CN([C@H](C)CO)S2(=O)=O | . | 4 | 23* | .
SMILES | Rtt109 Vps75 | PglD inh | DENV2 CPE | Glyco luc inh
Cc1noc(C)c1S(=O)(=O)Nc1ccc2c(c1)C(=O)N([C@H](C)CO)C[C@H](C)[C@@H](CN(C)Cc1ccncc1)OCCCC[C@@H](C)O2 | . | -1 | -7 | .
COc1ccc(NC(=O)N(C)C[C@H]2Oc3ccc(NC(=O)NC(C)C)cc3C(=O)N([C@H](C)CO)C[C@H]2C)cc1 | . | -4 | 34* | .
CCOc1ccc(/C=C/C(=O)c2ccccc2)cc1OC | -5 | . | . | 26*
CN1CCCCN2[C@H](CO)[C@H](c3ccc(C4=CCCC4)cc3)[C@H]2C1 | . | 5 | 29* | .
Cc1ccc(S(=O)(=O)N(C)C[C@@H]2Oc3ccc(NC(=O)CCC(F)(F)F)cc3C(=O)N([C@H](C)CO)C[C@@H]2C)cc1 | . | 2 | 47* | .
CO[C@H]1CN(C)C(=O)c2cc(NS(C)(=O)=O)ccc2OC[C@H](C)N(C(=O)CN(C)C)C[C@@H]1C | . | 0 | 64* | .
CCOC(=O)c1cc2c(c(-c3cccc(-c4cccc(OC)c4)c3)n1)[C@@H](CCO)N(S(=O)C(C)(C)C)C2 (stereo partly drawn) | . | 1 | -5 | .
O=C(Nc1ccc2nc3n(c(=O)c2c1)CCCC3)c1ccccc1F | 3 | -3 | 39* | -3
Cc1ccc(C2=C(O)C(=O)C(c3ccc(C)cc3)=C(O)C2=O)cc1 | 2 | . | 56* | 11
O=C(N[C@@H]1CC[C@H](CCNS(=O)(=O)c2ccccc2)O[C@H]1CO)c1cccc(F)c1 | . | 0 | 7 | .
CC(C)NC(=O)N1CCCCN2[C@H](CO)[C@H](c3ccc(C#Cc4ccccc4)cc3)[C@H]2C1 | . | -4 | -5 | .
Cc1cccc(NC(=O)Nc2ccc(Oc3c(F)c(F)c(F)c(F)c3F)cc2)c1 | -5 | -1 | 1 | -1
C[C@@H]1CN([C@@H](C)CO)C(=O)c2cccc(NS(=O)(=O)c3cn(C)cn3)c2O[C@H]1CN(C)CC1CCCCC1 | . | 0 | 33* | .
O=C(C1CCOCC1)N1CC[C@@H]2[C@H](CO)Nc3ccc(-c4cccc(F)c4)cc3[C@@H]21 | . | 1 | ? | .
C[C@H](O)C#Cc1ccc([C@@H]2[C@@H](CO)N3CCCCN(C(=O)Nc4ccccc4)C[C@@H]23)cc1 | . | 1 | 1 | .
CN1CCN(C(=O)C[C@H]2C[C@H]3c4cc(NC(=O)c5cccnc5)ccc4O[C@H]3[C@@H](CO)O2)CC1 | . | 12 | 0 | .
C[C@@H]1CN([C@H](C)CO)C(=O)c2cccc(NC(=O)c3nc4ccccc4s3)c2O[C@H]1CN(C)C(=O)NC1CCCCC1 | . | 9 | 45* | .
Cc1cc2c(=Cc3ccc(N(C)C)cc3)c3ccccc3n2[n+]1C | 3 | . | 17 | 66*
CCOC(=O)c1ccc(N=c2sc(C(=O)OC)cc(=O)n2Cc2ccco2)cc1 | -4 | -6 | 13 | 56*
COc1ccc(S(=O)(=O)Nc2cccc3c2O[C@@H](CN(C)C(=O)Nc2ccc(C(F)(F)F)cc2)[C@H](C)CN([C@H](C)CO)C3=O)cc1 | . | -2 | 11 | .
C[C@H]1CN([C@@H](C)CO)C(=O)c2cccc(NC(=O)Nc3ccccc3)c2O[C@H]1CN(C)C | . | 19* | ? | .
